Bioassay records (PubChem)
Shown are actives, neighbours in structure and some others; about 7.5% of the full set was active somewhere.
Rab9 prom act – activates the Rab9 promoter. 320,000 compounds, 2.8% hits. AID 485297. Potency, µM (series often up to 9.22 µM), for inactives: at the highest dose activation, negative = inhibition, hits mostly activators. Huh7 Rab9 promoter-luciferase reporter, luminescence, 24 h; also: % of control where 0% means no effect; nearly all actives have a fitted effect of over 60% in size
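Huh7 cells stably carrying a Rab9 promoter-luciferase reporter, 1500 cells per well in OP-MEM I with 10% FBS, treated with compound 24 hours at 37C. Luciferase activity read by luminescence after 10 minutes with Amplite reagent.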
ELG1 genotoxic – induces genotoxicity in HEK293T cells with luciferase-tagged ELG1; HEK293T ELG1-luciferase reporter, luminescence, 16 h; Potency, µM (titrated, usually from 46 µM), for the others: at the highest dose activity change, positive = activation, most hits filed as activators; 330,000 compounds, 1.3% hits; AID 504466; also: % of control where 0% means no effect; nearly all actives have a fitted effect of over 60% in size
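Cells (2,000/well) expressing the ELG1-luciferase fusion are dosed by pin tool and kept 16 hr at 37 °C, 5% CO2. Signal comes from ONE-Glo luciferase reagent after 30 min at room temperature.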
FLuc counter – inhibits or activates purified firefly luciferase, miR-21 counter-screen; P08659; purified FLuc, Km substrates, luminescence inhibition; Potency, µM (top dose mostly 57.5 µM), without a hit: at the highest dose activity change, negative = inhibition, actives largely listed as inhibitors; 360,000 compounds, 6.9% hits; AID 588342;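 also: plate controls were vehicle for no effect and reference inhibitor for full effect; nearly all actives have a fitted effect of over 55% in size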
Target sequence (P08659 whole entry, looked up): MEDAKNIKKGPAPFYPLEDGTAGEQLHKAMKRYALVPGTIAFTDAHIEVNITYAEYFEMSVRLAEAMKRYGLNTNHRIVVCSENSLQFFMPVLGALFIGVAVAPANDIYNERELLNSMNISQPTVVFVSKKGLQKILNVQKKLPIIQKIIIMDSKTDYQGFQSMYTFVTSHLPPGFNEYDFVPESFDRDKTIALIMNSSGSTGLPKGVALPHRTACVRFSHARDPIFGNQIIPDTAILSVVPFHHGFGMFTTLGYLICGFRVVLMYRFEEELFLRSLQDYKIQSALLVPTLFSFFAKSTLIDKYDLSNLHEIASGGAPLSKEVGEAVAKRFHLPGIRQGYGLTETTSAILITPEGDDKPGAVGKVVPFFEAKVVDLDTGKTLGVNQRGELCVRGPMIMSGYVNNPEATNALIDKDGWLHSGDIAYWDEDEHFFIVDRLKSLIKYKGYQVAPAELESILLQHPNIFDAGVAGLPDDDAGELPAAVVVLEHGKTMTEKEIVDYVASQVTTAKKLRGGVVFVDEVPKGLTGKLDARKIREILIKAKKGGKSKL
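Purified P. pyralis luciferase (10nM final) with 10uM D-luciferin and 10uM ATP (Km levels) in 50mM Tris acetate pH 7.5, 10mM Mg acetate, 0.01% Tween-20, 0.05% BSA; qHTS 6-point titration, ~60 µM downward; luminescence read.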
NPC1 promoter act – NPC1 promoter activation. Huh7 NPC1 promoter luciferase reporter, 24 h. Potency, µM (highest dose often 9.22 µM), for inactives: at the highest dose activation, hits mostly activators. 320,000 compounds, 2.4% hits; also: % of control where 0% means no effect; nearly all actives have a fitted effect of over 60% in size
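Luminescence read-out of NPC1 promoter-driven luciferase in stably transfected Huh7 cells; compounds delivered in DMSO and left 24 h at 37C, 5% CO2, qHTS titration format.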
SMN2 splice up – SMN2 splice variant enhancement | HEK293 SMN2-luciferase splicing reporter, luminescence, 30-36 h | Potency, µM (titrated, usually from 46.1 µM), without a hit: at the highest dose activity change, positive = activation, usual class: activators | 210,000 compounds, 2.8% hits; also: % of control where 0% means no effect; nearly all actives have a fitted effect of over 55% in size
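qHTS luciferase splicing reporter: luminescence rises when SMN2 exon 7 is included in transfected HEK293 cells. Compound exposure lasted 30-36 h at 37C, with 4.5 mM final sodium butyrate as control, followed by a ONE-Glo read.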
The depositor's hits bear a star; u = inconclusive; x = no result shown; [ ] = another dose, or the depositor's remark. Calls follow the shape of the dose curve; as a rule, active = well fitted curve in the direction sought with a large enough effect; inconclusive = small, poorly fitted or top-dose-only effect, or another doubt; inactive = no such curve, though single readings can be large; an effect the other way counts as inactive or inconclusive. Potency is read from the fitted curve at half-maximal effect.

SMILES	Rab9 prom act	ELG1 genotoxic	FLuc counter	NPC1 promoter act	SMN2 splice up
COc1ccc(NC(=O)C2=Cc3cccc(OC)c3OC2)cc1	2.5µM*	u	5.4µM*	2.8µM*	13µM*
COc1ccc(NC(=O)c2csc(Cc3ccc(Cl)cc3)n2)cc1	-12%	-1%	24µM*	1%	-23%
CCOc1ccc(N(CC(=O)Nc2ccc(C)c(C)c2)S(=O)(=O)c2c(C)[nH]c(=O)[nH]c2=O)cc1	2%	-1%	u	-4%	x
COc1ccc(NC(C#N)c2ccc(OC)cc2)cc1 (centres undefined)	0%	u	3µM*	-1%	-4%
Cc1cccc(N2CCN(C(=O)Cc3c(C(=O)O)c(C)cn3C)CC2)c1C	x	x	-19%	x	x
Cc1ccc(C(=O)N/N=C2\CCc3ccccc32)c(C)c1	2.2µM*	2.3µM*	4.8µM*	u	0.79µM*
CCNC(=O)CC1SC(=Nc2cccc3ccccc23)N(C)C1=O (centres undefined)	1%	3%	0%	-7%	10%
CCc1ccc(C(=O)NC2CCCCC2)s1	2.2µM*	39%	12µM*	2.5µM*	13µM*
Cn1sc(NC(=O)c2ccc(Cl)cc2)nc1=O	3.5µM*	u	2.4µM*	4µM*	u
COC(=O)c1ccccc1NC(=O)c1nc(SCc2ccccc2C)ncc1Cl	x	x	1%	x	-6%
CC1=NN(C(N)=S)C(=O)C1N=Nc1ccccc1 (centres undefined)	25%	u	24µM*	-50%	24%
CSc1ncccc1C(=O)N(C)CC(=O)Nc1cccc(F)c1	1%	1%	0%	-9%	x
c1ccc(-c2nc3c4ccccc4ccn3c2CN2CCCCC2)cc1	13%	-3%	5.4µM*	-1%	x
COc1cccc(-c2cc(C(=O)N3CCCCC3C)no2)c1 (centres undefined)	2.2µM*	9.2µM*	8.5µM*	1.6µM*	18µM*
CC(NC(=O)Nc1ccc2c(c1)OCO2)C1CCCO1 (centres undefined)	u	13%	17µM*	u	u
CCOc1ccccc1NC(=O)Nc1ccc2c(c1)CCC2	u	u	6.7µM*	u	x
Cc1nc(NC(=S)NC(=O)c2ccco2)sc1C(=O)N(C)C	24%	12%	-14%	21%	x
O=[N+]([O-])c1cc(-c2nc(-c3ccccc3)no2)ccc1N1CCN(c2ccccc2)CC1	x	x	-2%	x	x
Clc1ccccc1-c1nc(-c2ccccc2)n[nH]1	2.8µM*	u	6.7µM*	3.2µM*	u
Fc1ccc(CSc2nc3ccccc3[nH]2)cc1	1.4µM*	u	4.8µM*	2.8µM*	11µM*
O=C(CCCOc1ccccc1)N1CCN(c2ccccc2)CC1	2.8µM*	9.2µM*	9.5µM*	3.5µM*	u
CCCOc1ccc(/C=N/NC(=O)CSc2ccccn2)cc1OC	u	13%	11µM*	2%	x
Cc1cc(Br)ccc1NC(=O)C(C)c1ccc([N+](=O)[O-])cc1 (centres undefined)	0%	-5%	4%	-1%	-19%
CCOC(=O)Cn1cnc2sc3c(c2c1=O)CCC3	-2%[1.84 µM]	1%	-14%	-2%	-13%
COc1cc(N(C)C)c([N+](=O)[O-])cc1C(=O)N1CCOCC1	-4%	2%	0%	-1%	x
SMILES	Rab9 prom act	ELG1 genotoxic	FLuc counter	NPC1 promoter act	SMN2 splice up
COc1ccc(-c2cc(=O)n(-c3nc4ccccc4[nH]3)[nH]2)cc1	u	u	11µM*	21%	u
O=C(c1ccco1)N1CCN(C(=O)c2ccc(-c3ccc(Cl)cc3)o2)CC1	9%	-7%	17µM*	1%	x
Cc1cc(C)c2nc(-c3ccncc3)cc(C(=O)N3CCN(Cc4ccccc4Cl)CC3)c2c1	1%	-14%	15µM*	-1%	x
COc1cc(C(=O)O/N=C(\N)c2ccccn2)cc(OC)c1OC	28%	u	-19%	23%	x
COc1ccc(CC(=O)Nc2cccc(C(=O)O)c2C)cc1	17%	13%	u	26%	16µM*
CCc1ccccc1OCC(=O)OCC(=O)N1CC(=O)Nc2ccccc21	-3%	-2%	-5%	4%	4%
COc1cccc(C(=O)NNC(=S)NC2CCCCC2)c1	2.2µM*	11%	u	u	u
CCCC(=O)N1CCN(c2ccc(NC(=O)c3ccc(Br)o3)cc2)CC1	0%	7%	-7%	5%	-3%
CC(Nc1ncnc2c1cnn2-c1cccc(Cl)c1)c1ccccc1 (centres undefined)	x	x	24µM*	x	x
COc1ccc(NC(=S)/N=C(\N)Nc2nc(C)c3ccccc3n2)cc1	-6%	-10%	9.5µM*	2%	x
Cc1cc(C)c(C)c(OCC(=O)O/N=C(\N)c2ccncc2)c1	-1%	-5%	0%	0%	x
O=C(COC(=O)c1c(F)cccc1Cl)NC1CCCCC1	u	u	15µM*	u	x
COC(OC)c1ccnc(-c2ccc(OC(C)=O)cc2)n1	5%	13%	u	0%	u
CCc1ccc2c(CC(=O)Nc3nnc(C4CC4)s3)coc2c1	2%	3%	0%	-1%	8%
O=C(c1ccco1)N1CCN(c2nc(-c3ccc(F)cc3)cs2)CC1	10%	-4%	24µM*	-2%	x
O=C(OCC(=O)c1c[nH]c2ccccc12)c1ccc(Br)o1	11%	6%	17µM*	4%	x
COc1cccc(OC)c1C(=O)Nc1cccc(NC(=O)c2cccs2)c1	9%	-22%	u	13%	x
O=C(Nc1nc2ccccc2[nH]1)c1ccccc1	1.6µM*	0.52µM*	1.5µM*	u	4µM*
O=C(COC(=O)Cc1c(Cl)cccc1Cl)NC1CCCC1	x	2%	x	x	x
Cc1ccc(NC(=O)CCNCc2ccco2)cc1S(=O)(=O)N(C)C	-6%	-3%	-1%	-1%	17%
COc1ccc(-c2nc(-c3cccs3)no2)cc1	0.1µM*	u	0.085µM*	0.32µM*	x
Cc1ccc2c(c1)N(CCC(=O)NCCCN1CCCC1)C(=O)CO2	0%	2%	0%	7%	x
c1ccc2sc(Nc3nc4cc5c(cc4s3)OCO5)nc2c1	1µM*	5.2µM*	2.4µM*	3.2µM*	3.2µM*
O=C1NC(=O)/C(=C\c2ccccc2OCc2ccccc2)S1	1%	-1%	27µM*	-4%	-14%
COc1ccc(OCCOc2ccccc2[N+](=O)[O-])cc1	u	u	17µM*	u	u
Cc1ccc(Nc2ncnc3c2cnn3-c2ccccc2)c(C)c1	x	x	19µM*	x	x
COc1ccc(CNC(=O)COC(=O)CCCOc2ccc(Cl)cc2Cl)cc1OC	-3%	-2%	17µM*	1%	2%
CCCN1CCC(CCOc2ccccc2)(C(=O)OCC)CC1	-1%	-1%	-1%	2%	x
Cc1ccc(O)c(NC(=O)c2cc(-c3ccccc3O)no2)c1	x	x	6%	x	x
Cc1ccc(C)c(N2CCN(CCCNC(=O)Nc3cc(Cl)ccc3C)CC2)c1	x	x	-2%	x	x
